Test results: PubChem BioAssay (NCATS)
Several values for one entry are separate records, joined by “and”; a condition that tells them apart may be missing. Equal values may be shown once. Inconclusive results are not listed. Activity calls are given as the source filed them. Unless noted, calls come from the whole dose curve; as a rule, active = well fitted curve in the direction sought with a large enough effect; inconclusive = small, poorly fitted or top-dose-only effect, or another doubt; inactive = no such curve, though single readings can be large; an effect the other way counts as inactive or inconclusive.

Legend:
[1] = target: phosphoglycerate mutase (Leishmania major) (UniProt Q4Q090); assay: qHTS Validation Assay to Find Inhibitors of Phosphoglycerate Mutase (AID 504548);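 note: end-point luminescence from Kinase-GloPlus after the PGAM reaction; series mostly up to about 58 µM; % is set by controls: 0 for no effect and ±100 for the full control effect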
Procedure, shortened: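 Inhibition of L. major PGAM was assessed by Kinase-GloPlus luminescence following a 45-minute room-temperature reaction with enzyme at 1.25nM final.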

[2] = target: Ubiquitin carboxyl-terminal hydrolase 1 (Homo sapiens) (UniProt O94782); assay: Inhibitors of USP1/UAF1: Pilot qHTS (AID 504865); note: nearly all actives have a fitted effect of over 35% in size; note: potency is the fitted concentration of half-maximal effect
Procedure, shortened: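 USP1/UAF1 complex at 1 nM preincubated 15 min at room temperature with compound, then Ub-Rho substrate added at 150 nM final. Fluorescence (480/540 nm) read kinetically in 50 mM HEPES pH 7.8, 0.5 mM EDTA, 1 mM TCEP, 0.1 mg/ml BSA, 0.01% Tween-20.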

[3] = qHTS for Inhibitors of ATXN expression: Validation (AID 588378); note: nearly all actives have a fitted effect of over 75% in size; note: potency is the fitted concentration of half-maximal effect
Procedure, shortened: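 HEK293 cells carrying ATXN2-firefly luciferase reporter, treated with compound 24 h at 37 °C. Viability read first by CellTiter-Fluor (405/525 nm), then reporter expression by Bright-Glo luminescence; controls were a known ATXN2 expression inhibitor and a luciferase inhibitor.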

[4] = qHTS for Inhibitors of ATXN expression: Validation of Cytotoxic Assay (AID 588349); note: % is set by controls: 0 for no effect and ±100 for the full control effect
Procedure, shortened: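 Cytotoxicity counter-screen: HEK293 cells exposed to compound titrations, 72 hr, 37 degrees C. Read-out is intracellular ATP (CellTiter Glo luminescence) as a viability measure.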

[5] = target: Bile acid receptor (Homo sapiens) (UniProt Q96RI1); assay: qHTS assay for small molecule antagonists of farnesoid X receptor signaling (AID 588526; calls by dose curve; note: % is set by controls: 0 for no effect and ±100 for the full control effect)
Procedure, shortened: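 Antagonist mode: titrated compounds tested against chenodeoxycholic acid stimulation (normalized to 50 uM CDCA and DMSO) in GeneBLAzer HEK293T cells for 16 h. Beta-lactamase read by CCF4 fluorescence; IC50 from Hill fits.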

[6] = target: Glucocorticoid receptor (Homo sapiens) (UniProt P04150); assay: qHTS assay for small molecule agonists of glucocorticoid receptor signaling (AID 588532; active = well fitted curve in the direction sought with a large enough effect in the signal ratio, with a control signal flat; the % refers to the signal ratio; note: potency is the fitted concentration of half-maximal effect;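 for activation: 100% = dexamethasone at 0.1 µM and 0% = DMSO only wells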); details: HeLa MMTV-bla, beta-lactamase ratio, agonist, 18 h; activation: stronger effect = higher value, percent of dexamethasone control, DMSO zero
Procedure, shortened: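 MMTV-bla HeLa beta-lactamase reporter cells in 1% charcoal/dextran FBS medium, compounds up to 92 uM for 18 h at 37 C, CCF4 readout; normalized to 0.1 uM dexamethasone (100%), EC50 and efficacy from Hill fits.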

[7] = target: Glucocorticoid receptor (Homo sapiens) (UniProt P04150); assay: qHTS assay for small molecule antagonists of glucocorticoid receptor signaling (AID 588533; active = well fitted inhibition curve with a large enough effect in the signal ratio, with a control signal flat, not every such curve was filed as active; the % refers to the signal ratio; note: % is set by controls: 0 for no effect and ±100 for the full control effect)
Procedure, shortened: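 Antagonist-mode qHTS: compound titrations added to GRE-bla HeLa cells, then dexamethasone 2 nM final; 18 h, 37 C. CCF4 FRET fluorescence normalized to dexamethasone and DMSO; IC50 from Hill fit.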

[8] = qHTS assay for small molecule antagonists of peroxisome proliferator-activated receptor delta signaling (AID 588535; active = well fitted inhibition curve with a large enough effect in the signal ratio, with a control signal flat, not every such curve was filed as active; the % refers to the signal ratio;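 for max response: cells co-treated with a PPAR-delta agonist as stimulator during compound exposure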); details: HEK293T PPARd-UAS-bla, beta-lactamase FRET ratio, 18 h; 460 nm channel
Procedure, shortened: (§1)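 Beta-lactamase reporter read-out (405 nm excitation, 460/530 nm emission) after CCF4 loading for 2 hrs at RT. HEK293T PPAR-delta-UAS-bla cells, 2% charcoal/dextran FBS, compounds for 18 hrs at 37 C. Hill fit gave IC50 and efficacy.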

[9] = target: Peroxisome proliferator-activated receptor delta (Homo sapiens) (UniProt Q03181); assay: as above
Procedure, shortened: as §1

[10] = target: Peroxisome proliferator-activated receptor gamma (Homo sapiens) (UniProt P37231); assay: qHTS assay for small molecule agonists of peroxisome proliferator-activated receptor gamma signaling (AID 588536; active = well fitted curve in the direction sought with a large enough effect in the signal ratio, with a control signal flat, not every such curve was filed as active; the % refers to the signal ratio;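 note: 0% = DMSO basal wells and 100% = rosiglitazone at 2 µM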)
Procedure, shortened: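 Using GeneBLAzer HEK293 cells, response was quantified by CCF4 fluorescence and normalized between basal DMSO (0%) and rosiglitazone 2 uM (100%); curves yielded half-maximal stimulation concentration and efficacy.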

[11] = target: Peroxisome proliferator-activated receptor gamma (Homo sapiens) (UniProt P37231); assay: qHTS assay for small molecule antagonists of peroxisome proliferator-activated receptor gamma signaling (AID 588537; active = well fitted inhibition curve with a large enough effect in the signal ratio, with a control signal flat, not every such curve was filed as active; the % refers to the signal ratio;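 note: reporter cells co-stimulated with 50 nM rosiglitazone agonist during compound treatment; % of control where 0% means no effect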)
Procedure, shortened: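 Read-out: CCF4 fluorescence (ex 405, em 460/530 nm) after 2 h at RT. Cells were HEK293 carrying a UAS-bla reporter and treated 16 h at 37 C with compound plus rosiglitazone (50 nM final). Normalized to rosiglitazone and DMSO.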

[12] = target: Vitamin D3 receptor (Homo sapiens) (UniProt P11473); assay: qHTS assay for small molecule antagonists of vitamin D receptor signaling (AID 588541; calls by dose curve)
Procedure, shortened: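 VDR-UAS-bla HEK293T cells in 2% charcoal-stripped FBS were stimulated with 1-alpha,25-dihydroxyvitamin D3 (3 nM final) plus compound for 16 h at 37 C. The beta-lactamase CCF4 readout was normalized to 50 nM agonist and DMSO, and Hill fits gave IC50.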

[13] = target: Vitamin D3 receptor (Homo sapiens) (UniProt P11473); assay: qHTS assay for small molecule agonists of vitamin D receptor signaling (AID 588543; calls by dose curve;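 note: 0% = DMSO basal and 100% = reference agonist control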)
Procedure, shortened: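 VDR-UAS-bla HEK293T cells, 2000/well, 2% charcoal-stripped FBS; compound titration 16 h at 37 C; CCF4 beta-lactamase ratio read. Normalized to 50 nM 1-alpha,25-dihydroxyvitamin D3 (100%) and DMSO; Hill fit gives EC50, efficacy.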

[14] = qHTS assay for small molecule agonists of retinoid X receptor alpha signaling (AID 588544); details: HEK293T RXRa-UAS-bla, beta-lactamase reporter, 18 h; 530 nm emission
[15] = target: Thyroid hormone receptor beta (Homo sapiens) (UniProt P10828); assay: qHTS assay for small molecule agonists of thyroid hormone receptor beta signaling (AID 588545; calls by dose curve;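 note: 0% = DMSO only and 100% = 10 nM T3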)
Procedure, shortened: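 Compounds were tested as agonists in TR-UAS-bla-GripTite HEK 293 cells. After 18 hrs at 37 C, CCF4 substrate was added and fluorescence read after 2 hrs at room temperature.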

[16] = target: DNA dC->dU-editing enzyme APOBEC-3G (Homo sapiens) (UniProt Q9HC16); assay: qHTS for inhibitors of Vif-A3G interactions: Validation (AID 588379); note: 0% is about no effect
Procedure, shortened: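 Yellow fluorescence (Ex 488, Em 500-530) of Vif-coexpressing HeLa A3G-eYFP cells, scanned by Acumen cytometer, reports blocked A3G degradation. Cells plated at 700/well overnight at 37 deg C before compound addition, then a further overnight compound incubation at 37 deg C.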

[17] = target: Estrogen receptor (Homo sapiens) (UniProt P03372); assay: qHTS assay for small molecule antagonists of estrogen receptor alpha signaling (AID 588513; active = well fitted curve in the direction sought with a large enough effect in the signal ratio, with a control signal flat, not every such curve was filed as active; the % refers to the signal ratio; note: % is set by controls: 0 for no effect and ±100 for the full control effect)
Procedure, shortened: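 ER-alpha-UAS-bla GripTite HEK 293 cells in 2% charcoal/dextran-treated FBS medium; compounds titrated (1:2, duplicate), then stimulated with 0.5 nM 17-beta-estradiol for 18 h at 37C. CCF4 beta-lactamase fluorescence; Hill-fit IC50 and efficacy.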

[18] = target: Estrogen receptor (Homo sapiens) (UniProt P03372); assay: qHTS assay for small molecule agonists of estrogen receptor alpha signaling (AID 588514; calls by dose curve;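 note: 0% = vehicle only and 100% = reference agonist; nearly all actives have a fitted effect of over 70% in size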)
Procedure, shortened: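 Read-out: CCF4 fluorescence from a beta-lactamase reporter in ER-alpha-UAS-bla HEK 293 cells after 18 hrs of compound exposure at 37 C. Normalized to 20 nM 17-beta-estradiol (100%) and DMSO (0%).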

DNA dC->dU-editing enzyme APOBEC-3G (Homo sapiens), sequence (Q9HC16 whole entry, looked up): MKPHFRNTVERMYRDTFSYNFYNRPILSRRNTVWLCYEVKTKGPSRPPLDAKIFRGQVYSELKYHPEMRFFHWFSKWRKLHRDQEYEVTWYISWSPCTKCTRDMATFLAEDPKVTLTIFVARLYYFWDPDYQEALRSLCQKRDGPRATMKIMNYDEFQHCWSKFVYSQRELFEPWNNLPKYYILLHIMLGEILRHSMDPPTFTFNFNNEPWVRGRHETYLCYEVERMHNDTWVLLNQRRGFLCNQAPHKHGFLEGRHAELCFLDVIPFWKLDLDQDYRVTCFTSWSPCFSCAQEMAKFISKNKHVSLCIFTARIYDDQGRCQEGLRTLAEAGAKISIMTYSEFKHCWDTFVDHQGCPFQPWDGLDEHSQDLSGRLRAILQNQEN
Peroxisome proliferator-activated receptor delta (Homo sapiens), sequence (Q03181 whole entry, looked up): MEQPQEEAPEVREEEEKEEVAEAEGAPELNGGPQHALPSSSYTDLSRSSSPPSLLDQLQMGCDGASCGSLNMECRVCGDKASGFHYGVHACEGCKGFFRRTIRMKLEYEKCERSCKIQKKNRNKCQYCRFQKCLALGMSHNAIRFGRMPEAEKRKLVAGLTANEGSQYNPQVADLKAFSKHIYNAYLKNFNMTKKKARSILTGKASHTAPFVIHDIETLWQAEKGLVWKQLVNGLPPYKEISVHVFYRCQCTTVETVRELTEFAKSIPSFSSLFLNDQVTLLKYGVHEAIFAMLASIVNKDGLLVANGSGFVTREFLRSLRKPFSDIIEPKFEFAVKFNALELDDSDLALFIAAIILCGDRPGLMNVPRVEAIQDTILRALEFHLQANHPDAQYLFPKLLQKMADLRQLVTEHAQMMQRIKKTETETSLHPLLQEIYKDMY
Estrogen receptor (Homo sapiens), sequence (P03372 whole entry, looked up): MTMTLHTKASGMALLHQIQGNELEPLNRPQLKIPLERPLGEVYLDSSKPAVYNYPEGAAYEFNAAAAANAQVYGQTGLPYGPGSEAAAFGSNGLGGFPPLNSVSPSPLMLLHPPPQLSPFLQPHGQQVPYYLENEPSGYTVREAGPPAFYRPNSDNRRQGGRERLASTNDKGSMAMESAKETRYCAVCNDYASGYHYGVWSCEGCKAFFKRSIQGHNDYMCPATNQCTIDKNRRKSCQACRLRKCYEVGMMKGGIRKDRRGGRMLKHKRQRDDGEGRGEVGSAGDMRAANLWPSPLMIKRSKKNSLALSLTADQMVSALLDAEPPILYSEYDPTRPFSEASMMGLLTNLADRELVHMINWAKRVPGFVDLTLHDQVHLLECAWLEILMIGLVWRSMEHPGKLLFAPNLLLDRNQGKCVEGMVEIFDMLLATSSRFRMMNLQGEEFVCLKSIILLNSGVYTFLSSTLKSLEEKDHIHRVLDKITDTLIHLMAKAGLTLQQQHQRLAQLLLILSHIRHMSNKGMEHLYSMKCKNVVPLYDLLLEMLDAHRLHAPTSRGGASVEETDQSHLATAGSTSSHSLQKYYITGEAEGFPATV
Peroxisome proliferator-activated receptor gamma (Homo sapiens), sequence (P37231 whole entry, looked up): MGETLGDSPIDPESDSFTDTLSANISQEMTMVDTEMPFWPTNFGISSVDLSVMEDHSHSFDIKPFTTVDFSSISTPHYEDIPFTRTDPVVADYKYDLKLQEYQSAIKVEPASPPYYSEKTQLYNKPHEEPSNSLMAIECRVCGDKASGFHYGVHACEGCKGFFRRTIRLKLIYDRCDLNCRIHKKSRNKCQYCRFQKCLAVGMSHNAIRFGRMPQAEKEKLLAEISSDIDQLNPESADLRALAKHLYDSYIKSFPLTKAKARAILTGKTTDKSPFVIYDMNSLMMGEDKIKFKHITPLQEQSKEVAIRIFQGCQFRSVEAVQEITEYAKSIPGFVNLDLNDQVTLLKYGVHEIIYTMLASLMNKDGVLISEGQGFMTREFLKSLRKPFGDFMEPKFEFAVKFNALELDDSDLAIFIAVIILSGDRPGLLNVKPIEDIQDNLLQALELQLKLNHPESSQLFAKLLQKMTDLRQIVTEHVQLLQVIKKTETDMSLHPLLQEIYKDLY
Bile acid receptor (Homo sapiens), sequence (Q96RI1 whole entry, looked up): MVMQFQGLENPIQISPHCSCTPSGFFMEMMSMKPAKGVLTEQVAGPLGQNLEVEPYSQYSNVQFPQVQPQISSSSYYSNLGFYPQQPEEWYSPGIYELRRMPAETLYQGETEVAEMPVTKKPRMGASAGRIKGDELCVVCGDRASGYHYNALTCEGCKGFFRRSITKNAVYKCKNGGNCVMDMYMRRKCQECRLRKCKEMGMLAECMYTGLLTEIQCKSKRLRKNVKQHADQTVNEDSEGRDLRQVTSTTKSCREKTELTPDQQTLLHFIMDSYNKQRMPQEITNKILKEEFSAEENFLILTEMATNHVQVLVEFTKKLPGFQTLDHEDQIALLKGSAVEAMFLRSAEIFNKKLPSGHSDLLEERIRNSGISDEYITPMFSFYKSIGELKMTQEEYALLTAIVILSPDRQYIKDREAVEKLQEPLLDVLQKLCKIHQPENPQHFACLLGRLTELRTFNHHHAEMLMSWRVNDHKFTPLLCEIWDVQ
Vitamin D3 receptor (Homo sapiens), sequence (P11473 whole entry, looked up): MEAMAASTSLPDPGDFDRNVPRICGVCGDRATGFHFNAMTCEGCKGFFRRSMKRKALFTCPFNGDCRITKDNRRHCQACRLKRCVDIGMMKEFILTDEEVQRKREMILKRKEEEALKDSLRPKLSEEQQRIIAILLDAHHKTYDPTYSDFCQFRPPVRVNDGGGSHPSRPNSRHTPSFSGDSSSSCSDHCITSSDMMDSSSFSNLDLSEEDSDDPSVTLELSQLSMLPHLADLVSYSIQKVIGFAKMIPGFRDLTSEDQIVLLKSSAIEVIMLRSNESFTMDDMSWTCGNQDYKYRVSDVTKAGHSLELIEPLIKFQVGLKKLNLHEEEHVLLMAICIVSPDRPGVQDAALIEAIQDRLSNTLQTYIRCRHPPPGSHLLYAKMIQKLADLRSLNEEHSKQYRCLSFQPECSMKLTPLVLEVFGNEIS
Thyroid hormone receptor beta (Homo sapiens), sequence (P10828 whole entry, looked up): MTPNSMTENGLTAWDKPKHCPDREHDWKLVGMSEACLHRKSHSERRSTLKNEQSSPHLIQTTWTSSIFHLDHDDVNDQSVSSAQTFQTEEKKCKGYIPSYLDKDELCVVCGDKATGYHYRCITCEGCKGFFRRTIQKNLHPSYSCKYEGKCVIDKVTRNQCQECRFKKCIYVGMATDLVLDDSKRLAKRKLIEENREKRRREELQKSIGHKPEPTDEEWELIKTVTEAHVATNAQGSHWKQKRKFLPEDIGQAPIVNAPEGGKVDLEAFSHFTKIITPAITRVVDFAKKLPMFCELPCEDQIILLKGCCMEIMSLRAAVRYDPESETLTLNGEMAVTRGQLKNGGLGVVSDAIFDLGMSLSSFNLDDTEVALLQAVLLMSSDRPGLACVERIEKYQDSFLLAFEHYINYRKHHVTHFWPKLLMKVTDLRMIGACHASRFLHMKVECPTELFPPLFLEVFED
phosphoglycerate mutase (Leishmania major), sequence (Q4Q090 1-553): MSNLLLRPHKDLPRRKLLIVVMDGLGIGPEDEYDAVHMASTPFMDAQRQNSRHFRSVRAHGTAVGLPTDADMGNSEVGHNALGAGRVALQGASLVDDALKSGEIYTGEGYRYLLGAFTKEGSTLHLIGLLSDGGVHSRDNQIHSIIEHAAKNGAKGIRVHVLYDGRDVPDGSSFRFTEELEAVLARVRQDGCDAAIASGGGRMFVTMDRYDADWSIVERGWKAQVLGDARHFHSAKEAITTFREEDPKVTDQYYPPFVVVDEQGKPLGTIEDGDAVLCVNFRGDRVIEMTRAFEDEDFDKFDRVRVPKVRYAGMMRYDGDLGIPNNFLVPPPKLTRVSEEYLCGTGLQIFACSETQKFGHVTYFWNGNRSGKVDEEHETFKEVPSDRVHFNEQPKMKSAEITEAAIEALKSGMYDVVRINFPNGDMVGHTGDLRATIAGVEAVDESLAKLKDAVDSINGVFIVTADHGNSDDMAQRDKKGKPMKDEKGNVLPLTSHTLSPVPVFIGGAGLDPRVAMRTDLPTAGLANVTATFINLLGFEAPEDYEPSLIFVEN
Glucocorticoid receptor (Homo sapiens), sequence (P04150 whole entry, looked up): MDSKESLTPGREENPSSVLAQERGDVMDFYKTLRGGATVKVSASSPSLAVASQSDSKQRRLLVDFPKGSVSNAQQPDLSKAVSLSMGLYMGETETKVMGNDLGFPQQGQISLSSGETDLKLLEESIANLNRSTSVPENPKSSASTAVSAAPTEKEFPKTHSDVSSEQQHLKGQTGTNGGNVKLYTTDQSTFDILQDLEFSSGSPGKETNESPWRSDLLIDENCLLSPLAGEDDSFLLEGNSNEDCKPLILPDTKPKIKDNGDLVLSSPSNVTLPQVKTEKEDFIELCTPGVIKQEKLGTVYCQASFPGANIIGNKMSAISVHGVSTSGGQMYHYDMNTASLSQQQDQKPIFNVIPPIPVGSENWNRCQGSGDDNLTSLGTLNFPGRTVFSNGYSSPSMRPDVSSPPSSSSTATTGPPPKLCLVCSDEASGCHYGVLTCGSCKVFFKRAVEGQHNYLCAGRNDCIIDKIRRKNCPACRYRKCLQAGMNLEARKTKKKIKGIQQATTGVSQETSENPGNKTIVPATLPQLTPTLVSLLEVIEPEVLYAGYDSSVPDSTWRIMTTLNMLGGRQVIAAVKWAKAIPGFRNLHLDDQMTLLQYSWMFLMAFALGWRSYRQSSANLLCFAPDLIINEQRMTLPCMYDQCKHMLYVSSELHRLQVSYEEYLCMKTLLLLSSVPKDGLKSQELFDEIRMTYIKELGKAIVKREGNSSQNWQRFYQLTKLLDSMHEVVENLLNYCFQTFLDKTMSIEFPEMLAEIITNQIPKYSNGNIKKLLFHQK

Cc1ccc(Cl)c(Nc2ccccc2C(=O)O)c1Cl
inactive: outcome [1] | Potency [2] | Potency [3]

CC(=O)Oc1cc(C(C)C)c(OCCN(C)C)cc1C
inactive: outcome [1] | Potency [2] | Potency [3]

CCCCNC(=O)NS(=O)(=O)c1ccc(C)cc1
-29.2% and 9.07%: max response [8]
inactive: outcome [1] | Potency [2] | Potency [4] | Potency [3] | outcome [5] | activation [6] -10.2% | Potency [7] | outcome [9] | outcome [10] | outcome [11] | outcome [12] | outcome [13] | Potency [15]
-17.3%: max response [14]

CN(C)CCN(Cc1cccs1)c1ccccn1
inactive: outcome [1] | Potency [2] | Potency [3]

COC(=O)[C@@H](N)Cc1ccc(O)c(O)c1
inactive: outcome [1] | Potency [2] | Potency [3]

NC1=NCC2c3ccccc3Cc3ccccc3N12 (stereo not drawn)
inactive: outcome [1] | Potency [2] | Potency [3]

O=C(O)CN(CCN(CC(=O)O)CC(=O)O)CCN(CC(=O)O)CC(=O)O
inactive: outcome [1] | Potency [2] | Potency [3]

COCC(=O)O[C@]1(CCN(C)CCCc2nc3ccccc3[nH]2)CCc2cc(F)ccc2[C@@H]1C(C)C
active: Potency [3] 15.8 µM
inactive: outcome [1] | Potency [2]

Cc1cc(C)c(/C=C2\C(=O)Nc3ccccc32)[nH]1
inactive: outcome [1] | Potency [3]
active: Potency [2] 7.52 µM

CCCNC(C)C(=O)Nc1ccccc1C (stereo not drawn)
inactive: outcome [1] | Potency [2] | Potency [3]

COCCOC(=O)C1=C(C)NC(C)=C(C(=O)OC(C)C)C1c1cccc([N+](=O)[O-])c1 (stereo not drawn)
inactive: outcome [1] | Potency [2] | Potency [3]

O=c1[nH]c(=O)n([C@H]2C[C@H](O)[C@@H](CO)O2)cc1Br
16.6%: max response [14]
inactive: outcome [1] | Potency [2] | Potency [4] | Potency [3] | outcome [16] | outcome [17] | Potency [18] | outcome [5] | outcome [9] | outcome [10] | outcome [12] | outcome [13] | Potency [15]
-1.7%: max response [8]

CC(C(=O)O)c1ccc(CC2CCCC2=O)cc1 (stereo not drawn)
inactive: outcome [1] | Potency [2] | Potency [3]

CC(=O)Nc1nnc(S(N)(=O)=O)s1
-3.24%: max response [14]
inactive: outcome [1] | Potency [2] | Potency [4] | Potency [3] | outcome [17] | Potency [18] | outcome [10] | outcome [11]

C[C@]12C=CC(=O)C=C1CC[C@H]1[C@@H]3C[C@@H](O)[C@](O)(C(=O)CO)[C@@]3(C)C[C@H](O)[C@@]12F
inactive: outcome [1] | Potency [2] | Potency [4] | Potency [3] | outcome [17] | Potency [18] | Potency [7] | outcome [9] | outcome [10] | outcome [11] | outcome [12] | outcome [13] | Potency [15]
active: Potency [6] 0.112 µM
-12%: max response [14]
10.9%: max response [8]

CCCN(CCC)CCc1cccc2c1CC(=O)N2
inactive: outcome [1] | Potency [2] | Potency [3]

CCOC(=O)C1=C(C)NC(C)=C(C(=O)OC)C1c1cccc([N+](=O)[O-])c1 (stereo not drawn)
inactive: outcome [1] | Potency [2] | Potency [3]

CC(=O)OCC1=C(C(=O)O)N2C(=O)[C@@H](NC(=O)Cc3cccs3)[C@H]2SC1
inactive: outcome [1] | Potency [2] | Potency [3]

Cc1nnc(SCC2=C(C(=O)O)N3C(=O)[C@@H](NC(=O)Cn4cnnn4)[C@H]3SC2)s1
inactive: outcome [1] | Potency [2] | Potency [3]

C[N+](C)(C)CCOC(=O)CCC(=O)OCC[N+](C)(C)C
inactive: outcome [1] | Potency [2] | Potency [3]

C[N+](C)(C)CCCCCCCCCC[N+](C)(C)C
inactive: outcome [1] | Potency [2] | Potency [3]

CN(C)[C@@H]1C(=O)C(C(N)=O)=C(O)[C@@]2(O)C(=O)C3=C(O)c4c(O)ccc(Cl)c4[C@@H](O)[C@H]3C[C@@H]12
inactive: outcome [1] | Potency [2] | Potency [3]

CN=C(NC#N)NCCSCc1nc[nH]c1C
inactive: outcome [1] | Potency [2] | Potency [4] | Potency [3] | outcome [16] | outcome [17] | Potency [18] | outcome [5] | outcome [9] | outcome [10] | outcome [11] | outcome [12] | outcome [13] | Potency [15]
10.9%: max response [14]
-4.23%: max response [8]

CN(C)CC[C@@H](c1ccc(Br)cc1)c1ccccn1
inactive: outcome [1] | Potency [2] | Potency [3]

COc1ccc(CN(CCN(C)C)c2ccccn2)cc1
inactive: outcome [1] | Potency [2] | Potency [4] | outcome [16] | activation [6] -0.651% | outcome [9] | outcome [10] | Potency [15]
15.1%: max response [8]
16.3%: max response [14]

c1cnc(N2CCN(Cc3ccc4c(c3)OCO4)CC2)nc1
inactive: outcome [1] | Potency [2] | Potency [3] | outcome [16]

O=C(CCCN1CCC(O)(c2cccc(C(F)(F)F)c2)CC1)c1ccc(F)cc1
inactive: Potency [2] | Potency [4]

COc1ccc2c(c1OC)C(=O)O[C@@H]2[C@H]1c2c(cc3c(c2OC)OCO3)CCN1C
inactive: outcome [1] | Potency [2] | Potency [3] | outcome [16]
